# Data taken from PMC12864922, “TDP-43 directly inhibits mRNA accumulation in neurites through modulation of mRNA stability”.
# Whole data set: some 9,900 sequences, median “r (bound/input frequency ratio)” near 0.7, cut for the highest 2% near 6.5. The entries come from a sample that favours the highest values as a whole.
# B1: ENSMUSG00000058297.38|Spock2|23:27;31:44;53:64;78:84;93:102;108:133 (ssRNA)
# RNA: GGGAGUUCUACAGUCCGACGAUCGCUUCGAUAUCCGCAUGCUAUCCAGUGGGGGAGGACUGGGGACACACGCUACACACAUACACACAUAUGAGAACACACACAUACAUGUGAGAUGUGACACACACAUGUGAGAACACACAUACUGAGAACACACACACACACACACACACACACAUGUGAGUCACCCAAAGGUCCCUAUGUUAUUGAUUUUCAAAUGCACACUUUCACACACAAGGAUACACUAACAGACCAAAAUCAAUGAGAUGUCCCUGAUCCUGCCCCUCAGCCCAACACCUGGAAUCUCUUGCGGUCGCACUAGUGUGGAAUUCUCGGGUGUCAAGG
# B2: ENSMUSG00000058297.41|Spock2 (ssRNA)
# RNA: GGGAGUUCUACAGUCCGACGAUCGCUUCGAUAUCCGCAUGCUAGGGAGUGUGGCUUGUGUGUAUGUGUGAUAUGAGAUGUGUGUGUAUGAUGUGAGAUGUGAGUGUGUGAUGUGAGAUGUGUGUAUGUGAGAUGUGUGUGUGUGUGUGUGUGUGUGUGAUGUGAGUCACCCAAAGGUCCCUAUGUUAUUGAUUUUCAAAUGCACACUUUCACACACAAGGAUACACUAACAGACCAAAAUCAAUGAGAUGUCCCUGAUCCUGCCCCUCAGCCCAACACCUGGAAUCCCUGCCCUGCCUAAUCACUCUUGCGGUCGCACUAGUGUGGAAUUCUCGGGUGUCAAGG
# B3: ENSMUSG00000058297.37|Spock2 (ssRNA)
# RNA: GGGAGUUCUACAGUCCGACGAUCGCUUCGAUAUCCGCAUGCUACCUGGCUCCAGUGGGGGAGGACUGGGGAGUGUGGCUUGUGUGUAUGUGUGAUAUGAGAUGUGUGUGUAUGAUGUGAGAUGUGAGUGUGUGAUGUGAGAUGUGUGUAUGUGAGAUGUGUGUGUGUGUGUGUGUGUGUGUGAUGUGAGUCACCCAAAGGUCCCUAUGUUAUUGAUUUUCAAAUGCACACUUUCACACACAAGGAUACACUAACAGACCAAAAUCAAUGAGAUGUCCCUGAUCCUGCCCCUCAGCCCAACACCCUCUUGCGGUCGCACUAGUGUGGAAUUCUCGGGUGUCAAGG
# B4: ENSMUSG00000058297.38|Spock2 (ssRNA)
# RNA: GGGAGUUCUACAGUCCGACGAUCGCUUCGAUAUCCGCAUGCUAUCCAGUGGGGGAGGACUGGGGAGUGUGGCUUGUGUGUAUGUGUGAUAUGAGAUGUGUGUGUAUGAUGUGAGAUGUGAGUGUGUGAUGUGAGAUGUGUGUAUGUGAGAUGUGUGUGUGUGUGUGUGUGUGUGUGAUGUGAGUCACCCAAAGGUCCCUAUGUUAUUGAUUUUCAAAUGCACACUUUCACACACAAGGAUACACUAACAGACCAAAAUCAAUGAGAUGUCCCUGAUCCUGCCCCUCAGCCCAACACCUGGAAUCUCUUGCGGUCGCACUAGUGUGGAAUUCUCGGGUGUCAAGG
# B5: ENSMUSG00000058297.40|Spock2 (ssRNA)
# RNA: GGGAGUUCUACAGUCCGACGAUCGCUUCGAUAUCCGCAUGCUAGGACUGGGGAGUGUGGCUUGUGUGUAUGUGUGAUAUGAGAUGUGUGUGUAUGAUGUGAGAUGUGAGUGUGUGAUGUGAGAUGUGUGUAUGUGAGAUGUGUGUGUGUGUGUGUGUGUGUGUGAUGUGAGUCACCCAAAGGUCCCUAUGUUAUUGAUUUUCAAAUGCACACUUUCACACACAAGGAUACACUAACAGACCAAAAUCAAUGAGAUGUCCCUGAUCCUGCCCCUCAGCCCAACACCUGGAAUCCCUGCCCUGCCCUCUUGCGGUCGCACUAGUGUGGAAUUCUCGGGUGUCAAGG
# B6: ENSMUSG00000058297.39|Spock2 (ssRNA)
# RNA: GGGAGUUCUACAGUCCGACGAUCGCUUCGAUAUCCGCAUGCUAGGGGGAGGACUGGGGAGUGUGGCUUGUGUGUAUGUGUGAUAUGAGAUGUGUGUGUAUGAUGUGAGAUGUGAGUGUGUGAUGUGAGAUGUGUGUAUGUGAGAUGUGUGUGUGUGUGUGUGUGUGUGUGAUGUGAGUCACCCAAAGGUCCCUAUGUUAUUGAUUUUCAAAUGCACACUUUCACACACAAGGAUACACUAACAGACCAAAAUCAAUGAGAUGUCCCUGAUCCUGCCCCUCAGCCCAACACCUGGAAUCCCUGCCUCUUGCGGUCGCACUAGUGUGGAAUUCUCGGGUGUCAAGG
# Target: TDP-43 (Homo sapiens, UniProt Q13148 1-414)
# Sequence (Q13148 whole entry): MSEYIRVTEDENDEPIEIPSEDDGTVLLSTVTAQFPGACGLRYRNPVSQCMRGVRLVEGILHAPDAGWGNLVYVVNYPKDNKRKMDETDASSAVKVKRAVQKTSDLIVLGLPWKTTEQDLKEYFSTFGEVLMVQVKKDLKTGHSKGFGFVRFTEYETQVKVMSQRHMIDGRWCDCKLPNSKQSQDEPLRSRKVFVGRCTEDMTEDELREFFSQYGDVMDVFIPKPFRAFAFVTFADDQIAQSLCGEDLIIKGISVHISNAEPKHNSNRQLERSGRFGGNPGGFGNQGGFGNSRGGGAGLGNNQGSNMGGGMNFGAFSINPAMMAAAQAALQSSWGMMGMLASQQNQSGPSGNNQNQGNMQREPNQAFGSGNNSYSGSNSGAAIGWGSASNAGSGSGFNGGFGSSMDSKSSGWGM
# Assay: RNA Bind-n-Seq with designed 260-mer pool; 25 mM Tris-HCl, 150 mM KCl, 3 mM MgCl2, BSA (printed 500 mg/mL), 20 units/mL SUPERase IN; pH not stated; 500 nM RNA pool, 1 h, 4 C; TDP-43 5, 50, 500 nM; high values mean tight binding
# Details: protein: recombinant; tags: SBP (GST cleaved off with PreScission; pGEX-GST-SBP)
# Method in brief: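 Recombinant SBP-tagged TDP-43 at 5, 50 or 500 nM was captured on streptavidin beads, then incubated 1 h at 4 °C with 500 nM of an in vitro-transcribed 260-nt 3′ UTR oligo pool in 25 mM Tris-HCl, 150 mM KCl, 3 mM MgCl2, BSA and SUPERase IN. Bound RNA was washed, eluted with biotin, reverse transcribed, PCR-amplified and sequenced. Binding is R, each oligo's mapped-read-normalized abundance in the bound sample divided by its abundance in input. Duplicates used two independent protein batches.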
row,Binder,binding signal
1,B1,2.11 R (bound/input frequency ratio)
2,B2,5.21 R (bound/input frequency ratio)
3,B3,6.03 R (bound/input frequency ratio)
4,B4,6.55 R (bound/input frequency ratio)
5,B5,8.17 R (bound/input frequency ratio)
6,B6,5.98 R (bound/input frequency ratio)
